Whole data set: some 16,000 sequences, median “rpm ratio (pull-down/input)” near 0.5, cut for the highest 2% near 5.5. For the sample, the highest values were picked, then their nearest neighbours and some sequences at random.
Each sequence was assayed against T1, MBP-FoxP3dN (Mus musculus, UniProt Q99JB6 188-423) (assay: PD-seq (MBP pull-down with sequencing); 20 mM Tris-HCl pH 7.5, 100 mM NaCl, 1.5 mM MgCl2, 0.4 uM protein, 0.1 uM dsDNA library, 30 min, room temperature, amylose pull-down; high values mean tight binding). Conditions: protein: recombinant; tags: His6-MBP; chain copies: 2; dsDNA, one strand shown.
T1 sequence: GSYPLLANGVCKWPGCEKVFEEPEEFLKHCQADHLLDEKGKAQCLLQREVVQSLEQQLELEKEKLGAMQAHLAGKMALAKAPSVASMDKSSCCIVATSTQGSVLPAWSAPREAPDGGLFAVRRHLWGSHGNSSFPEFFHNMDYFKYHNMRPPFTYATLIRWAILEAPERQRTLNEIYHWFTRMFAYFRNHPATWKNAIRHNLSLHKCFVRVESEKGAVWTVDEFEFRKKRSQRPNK
Summary of the method: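 Mouse FoxP3 or FoxP1 fragment lacking the N-terminus, His6-MBP-tagged and expressed in E. coli, was incubated at 0.4 µM with 0.1 µM Klenow-filled degenerate double-stranded DNA library for 30 min at room temperature in Tris pH 7.5 buffer with NaCl and MgCl2. Complexes captured on amylose resin were washed three times and their DNA sequenced on Illumina. Binding is reads-per-million enrichment of pull-down over input, replicates pooled.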
In the case of “GATGATTGTTCTCCCAGCTGATGAATTGGGAATTTCGAGTAAACAAATTTTCCTAATCTTTCTGTTCAAGCGCCATCTAC”, the binding signal is reported as 1.3 RPM ratio (pull-down/input). “GATGATTGTTCTCCCAGCTGATGAATTACGAAAGTCGAGTAAACAAATTTTCCTAATCTTTCTGTTCAAGCGCCATCTAC” was tested, and the binding signal was 0.214 RPM ratio (pull-down/input). For “GATGATTGTTCTCCCAGCTGATGAATTTGGGCATTCGAGTAAACAAATTTTCCTAATCTTTCTGTTCAAGCGCCATCTAC”, the binding signal was 4.79 RPM ratio (pull-down/input). With “GATGATTGTTCTCCCAGCTGATGAATTTATTTGCTCGAGTAAACAAATTTTCCTAATCTTTCTGTTCAAGCGCCATCTAC” the binding signal was 6.11 RPM ratio (pull-down/input). For “GATGATTGTTCTCCCAGCTGATGAATTCGGCATCTCGAGTAAACAAATTTTCCTAATCTTTCTGTTCAAGCGCCATCTAC”, the binding signal was 7.14 RPM ratio (pull-down/input). With “GATGATTGTTCTCCCAGCTGATGAATTCCCACTCTCGAGTAAACAAATTTTCCTAATCTTTCTGTTCAAGCGCCATCTAC” the binding signal was 0.323 RPM ratio (pull-down/input). With “GATGATTGTTCTCCCAGCTGATGAATTAATGCATTCGAGTAAACAAATTTTCCTAATCTTTCTGTTCAAGCGCCATCTAC” the binding signal was 6.89 RPM ratio (pull-down/input). With “GATGATTGTTCTCCCAGCTGATGAATTGAGCCCCTCGAGTAAACAAATTTTCCTAATCTTTCTGTTCAAGCGCCATCTAC” the binding signal was 0.983 RPM ratio (pull-down/input). In the case of “GATGATTGTTCTCCCAGCTGATGAATTTCGCCTTTCGAGTAAACAAATTTTCCTAATCTTTCTGTTCAAGCGCCATCTAC”, the binding signal is reported as 5.39 RPM ratio (pull-down/input). “GATGATTGTTCTCCCAGCTGATGAATTTTCTGTATCGAGTAAACAAATTTTCCTAATCTTTCTGTTCAAGCGCCATCTAC” was tested, and the binding signal was 0.456 RPM ratio (pull-down/input). In the case of “GATGATTGTTCTCCCAGCTGATGAATTATTTCTTTCGAGTAAACAAATTTTCCTAATCTTTCTGTTCAAGCGCCATCTAC”, the binding signal is reported as 0.419 RPM ratio (pull-down/input). With “GATGATTGTTCTCCCAGCTGATGAATTGCCACTCTCGAGTAAACAAATTTTCCTAATCTTTCTGTTCAAGCGCCATCTAC” the binding signal was 1.37 RPM ratio (pull-down/input). For “GATGATTGTTCTCCCAGCTGATGAATTCAGGACCTCGAGTAAACAAATTTTCCTAATCTTTCTGTTCAAGCGCCATCTAC”, the binding signal was 0.26 RPM ratio (pull-down/input). For “GATGATTGTTCTCCCAGCTGATGAATTTTGTATTTCGAGTAAACAAATTTTCCTAATCTTTCTGTTCAAGCGCCATCTAC”, the binding signal was 5.33 RPM ratio (pull-down/input). For “GATGATTGTTCTCCCAGCTGATGAATTTTGTCATTCGAGTAAACAAATTTTCCTAATCTTTCTGTTCAAGCGCCATCTAC”, the binding signal was 4.89 RPM ratio (pull-down/input). “GATGATTGTTCTCCCAGCTGATGAATTATGTCTGTCGAGTAAACAAATTTTCCTAATCTTTCTGTTCAAGCGCCATCTAC” was tested, and the binding signal was 1.14 RPM ratio (pull-down/input). “GATGATTGTTCTCCCAGCTGATGAATTGATGTGTTCGAGTAAACAAATTTTCCTAATCTTTCTGTTCAAGCGCCATCTAC” was tested, and the binding signal was 1.66 RPM ratio (pull-down/input). In the case of “GATGATTGTTCTCCCAGCTGATGAATTTTTGTTTTCGAGTAAACAAATTTTCCTAATCTTTCTGTTCAAGCGCCATCTAC”, the binding signal is reported as 2.51 RPM ratio (pull-down/input).

Reference: publication PMC12820563, “FoxP3 forms a head-to-head dimer in vivo and stabilizes its multimerization on adjacent microsatellites”
